Drawing on PubChem BioAssay AID1671190 (National Center for Advancing Translational Sciences (NCATS), 2021), this text covers Potency for 52 compounds.

Hit rate of the full screen: of about 580,000 compounds, about 6,100 (1.1%) were called active. A call without a number means that no potency is given here. Another 15% or so got no clear call; they are omitted. The call rests on the fitted dose curve; in most records, active means well fitted inhibition curve with a large enough effect; inconclusive means small, poorly fitted or top-dose-only effect, or another doubt; inactive means no such curve, though single readings can be large or run the other way. This excerpt belongs to a sample that is enriched for actives.
Potency means the concentration at half of the fitted maximal effect.

Chain of Polyunsaturated fatty acid lipoxygenase ALOX12 (Homo sapiens) (P18054 whole entry, looked up): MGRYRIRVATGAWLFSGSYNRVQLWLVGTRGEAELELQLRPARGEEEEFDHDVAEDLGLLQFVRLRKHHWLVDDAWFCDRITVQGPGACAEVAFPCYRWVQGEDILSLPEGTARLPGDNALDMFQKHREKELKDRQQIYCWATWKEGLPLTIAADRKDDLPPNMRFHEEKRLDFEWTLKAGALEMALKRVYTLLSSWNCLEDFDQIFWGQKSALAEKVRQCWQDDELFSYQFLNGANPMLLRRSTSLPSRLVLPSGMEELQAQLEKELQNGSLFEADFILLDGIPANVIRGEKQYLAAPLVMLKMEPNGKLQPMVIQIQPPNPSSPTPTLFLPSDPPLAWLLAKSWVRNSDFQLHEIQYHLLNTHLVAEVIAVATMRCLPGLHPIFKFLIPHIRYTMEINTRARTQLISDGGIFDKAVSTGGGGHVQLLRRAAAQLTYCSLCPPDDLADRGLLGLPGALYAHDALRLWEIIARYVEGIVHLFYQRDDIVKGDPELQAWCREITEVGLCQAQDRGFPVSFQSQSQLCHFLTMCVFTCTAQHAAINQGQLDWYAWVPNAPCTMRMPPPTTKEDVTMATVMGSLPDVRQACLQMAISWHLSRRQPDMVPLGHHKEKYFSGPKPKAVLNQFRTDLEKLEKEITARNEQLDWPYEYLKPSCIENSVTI

The assay has as its target Polyunsaturated fatty acid lipoxygenase ALOX12 (Homo sapiens) (UniProt P18054). The assay is described as follows: Primary qHTS assay for inhibitors of human arachidonate 12S-lipoxygenase (ALOX12): Round 2. The following applies: purified 12hLO, xylenol orange hydroperoxide absorbance; series mostly up to 108 µM. An excerpt: Assay Provider: Theodore R. Holman Ph.D. University of California, Santa Cruz, California Human lipoxygenase 12hLO is a member of the closely related lipoxygenase family of enzymes which catalyze the site-specific oxidation of arachidonic acid to various hormone precursor molecules and as such is a candidate for drug development in a variety of disease areas, such as cancer and inflammation. Inhibition of 12hLO activity was screened by utilizing arachidonic acid as a substrate. The extent of hydroperoxide product formation was measured by a secondary chromogenic reaction in which xylenol orange (XO, Sigma-Aldrich, cat. number 39,818-7) reacts with the ferric ions produced from the reaction between the hydroperoxide and ferrous ions. The Fe (III)-XO complex is characterized with red-shifted absorbance at 560 nm. A purified preparation of human 12hLO was supplied by Dr. Holman laboratory, University of California, Santa Cruz.
PROTOCOL TABLE SEQUENCE No. (e.g., 1, 2, 3, etc.); […] (e.g., Cells, Incubation, Reagent, etc.); VALUE; DESCRIPTION 1; Enzyme; 3 uL; 150 nM 12hLO enzyme solution dispensed in 1536-well Greiner black, clear bottom plates. 2; Compound; 23 nL; compounds and controls were added. 3; Incubate; 15 min; room temperature. 4; Substrate; 1 uL; 40 uM arachidonic acid (final concentration). 5; Incubate; 30 min; room temperature. 6; Reagent; 4 uL; Fe-XO solution was added to each well. 7; Incubation; 30 min; room temperature 8; Detector; absorbance; Read 1 at 405 nm absorbance using ViewLux (Perkin-Elmer) CCD imager. 9; Detector; absorbance; Read 2 at 573 nm absorbance using ViewLux (Perkin-Elmer) CCD imager. NOTES (numbers refer to sequence above) 1; 150 nM 12hLO (final concentration) in buffer solution (25 mM Hepes, 0.01% Triton X-100, pH 7.0) was dispensed in columns 1, 2, 5-48. Column 1 is neutral (100% activity). Buffer only was dispensed in columns 3 and 4 as no enzyme negative controls. The plates were covered with metal lids with gas-exchange holes. 2; Compounds were pin transferred via a Kalypsys Pin Tool (Wako USA) in column 5-48. Control compound was transferred in column 2, titration of nordihydroguaiaretic acid (NDGA, Sigma-Aldrich, N5023) with top concentration of 20 mM in DMSO then 1:3 dilution in duplicate. Dilution factor of 23 nL into 4 uL final assay volume. 3; Covered assay plates were incubated for 15 min at room temperature. 4; Substrate was added to start the reaction; 40 uM arachidonic acid (Sigma-Aldrich, St. Louis, MO) was dispensed throughout the plate. 6; Chromogenic detection reagent solution (divalent iron/xylenol orange, Fe-XO) was added to each well: 200 uM xylenol orange, 300 uM ferrous ammonium sulfate prepared freshly in 50 mM sulfuric acid. 8, 9; Two absorbance readouts were obtained at 405 nm and at 573 nm using a ViewLux high-throughput CCD plate imager (Perkin-Elmer). The 573 to 405 (Read 2 / Read 1) absorbance ratio was used to compute reaction progress.
(In general: Quantitative high-throughput screening tests each substance at several concentrations.)
As for `CSc1ccccc1C(=O)NC(C)c1ccccc1` (configuration not stated), the Potency entry is “inactive”. As for `CN(C)C[C@@H]1CN(Cc2ccccn2)C[C@H]1NC(=O)c1cc(F)ccc1Cl`, the entry is “inactive”; as for `C/C(=N\NC(N)=S)c1cc(C(C)(C)C)cc2c1CCC2(C)C`, 31.6 µM (active); as for `CNc1c(NC(=O)Nc2ccc(F)cc2F)c(=O)oc2ccccc12`, “inactive”. Regarding `Cc1nc2c(c(C)c1CCC(=O)NCCN1CCCC1)c(=O)n(C)c(=O)n2C`, the Potency result is “inactive”. On to `CCCc1cc(=O)[nH]c(SCc2ccc(C#N)cc2)n1`, for which the Potency result was “inactive”.

For the compound `O=C(Cn1ccc2cc(Cl)ccc21)Nc1ccc2[nH]ccc2c1`, the Potency entry is “inactive”.

On to `COc1ccc(NC(=O)c2cn(-c3ccccc3)nc2SC)cc1`, for which the Potency result is “inactive”. On to `CC(=O)c1c(C)[nH]c(C(=O)c2oc3ccc(Cl)cc3c2C)c1C`, for which the Potency entry was “inactive”. With `CCCCCCn1c(NC)nc2c1c(=O)[nH]c(=O)n2C`, the Potency result is “inactive”. Regarding `O=C(c1ccc2c(c1)OCO2)N1CCCN(C(=O)C2CC2)c2ccccc21`, the Potency entry was “inactive”. On to `COc1cc(/C=N/O)ccc1O`, for which the Potency entry was “inactive”. For the compound `CCC(C)Cn1c(O)cc2nn(-c3nc4ccccc4s3)c(=O)c-2c1C` (configuration not stated), the Potency was 31.6 µM (active). With `COC(=O)Nc1ccc(S(=O)(=O)Nc2cc(OC)nc(OC)n2)cc1` the entry was “inactive”. With `CCc1ccc(-c2ccccc2)nc1-c1ccccc1` the entry was “inactive”. For the compound `O=C(COC(=O)c1cc2ccccc2cc1O)Nc1ccc(Cl)cc1C(F)(F)F`, the Potency entry was “inactive”.

In the case of `CCC1(C)Cc2c(sc3nnn(CC(=O)Nc4ccc(Cl)cc4)c(=O)c23)CO1` (configuration not stated), the Potency result is “inactive”. With `Cc1ccc(C)c(Oc2coc3cc(OC(=O)C(C)C)ccc3c2=O)c1` the entry was “inactive”. `O=C(CN1CCN(C(=O)CCCc2c[nH]c3ccccc23)CC1)NC1CC1`: the Potency result is “inactive”. As to `CSc1ccccc1NC(=O)Cc1ccc(Br)cc1`, the Potency entry is “inactive”. Turning to `Cc1nnc(SCc2cc(=O)[nH]c(N3CCN(Cc4ccccc4)CC3)n2)s1`, the Potency entry was “inactive”. As for `Cc1[nH]c2ccccc2c1C(=O)CSc1nnc(CC(C)c2ccccc2)o1` (configuration not stated), the Potency entry was “inactive”. With `Fc1ccc(NCC23CC4CC(CC(C4)C2)C3)cc1` the entry was “inactive”; with `CS(=O)(=O)Nc1ccc([C@H]2OCC(=O)N(C3CCOCC3)[C@@H]2CO)cc1`, “inactive”. As for `Cc1csc2nc(COc3ccc(NC(=O)COc4ccccc4)cc3)cc(=O)n12`, the Potency entry was “inactive”. As for `CC(C)C(=O)N/N=C/c1ccc(Cl)cc1`, the entry is “inactive”; as for `CN(C)C[C@@H]1CN(C)C[C@H]1NS(=O)(=O)c1cccc(C(F)(F)F)c1`, “inactive”. Turning to `CCNC(=O)O[C@@H]1CO[C@H]2[C@@H]1OC[C@@H]2NC(=S)Nc1cccc2ccccc12`, the Potency is 56.2 µM (active). As to `Cc1ccccc1-c1cc(=O)c2cc(NC(=O)c3ccccc3F)ccc2o1`, the Potency result was “inactive”. As for `COc1ccc(-c2nnc(SC(=O)N3c4ccccc4Sc4ccccc43)o2)cc1`, the Potency is 8.91 µM (active). On to `CN(Cc1ccccc1)C(=O)C[C@@H]1CCNC[C@@H]1Cc1cc(-c2ccc(C(C)(C)C)cc2)on1`, for which the Potency was 25.1 µM (active). Consider `O=C(O)c1ccc(Nc2nc(-c3ccc4ccccc4c3)cs2)cc1O`, for which the Potency was 31.6 µM (active).

On to `CCc1ccc(N(Cc2cccs2)C(=O)c2ccccc2C)cc1`, for which the Potency result was “inactive”. As to `CCc1ccc(-n2ccc3nc(N4CCc5ccccc5C4)ncc3c2=O)cc1`, the Potency is 39.8 µM (active). With `COCCNC(=O)COc1cc(O)c2c(=O)cc(-c3ccccc3)oc2c1`, the Potency result is “inactive”. Take `Cc1ccc(N(CC(=O)Nc2cc(C)cc(C)c2)S(=O)(=O)c2cccc3nonc23)cc1`: the Potency result is “inactive”. Consider `CC(C)N(C(=O)Cn1c(CN2CCOCC2)nc2ccccc21)c1ccccc1`, for which the Potency result is “inactive”. Turning to `CC1(OC(=O)C2CCCC2)C(=O)C=C2C=C(c3ccc(C#N)cc3)OC=C2C1=O` (configuration not stated), the Potency was 10 µM (active).

`O=C(COc1ncnc2c(Cl)cc(Cl)cc12)Nc1cc(F)ccc1F`: the Potency entry is “inactive”.

As to `CC1CC(C)(C)NC(=S)N1CCC(=O)N1CCN(Cc2ccccc2)CC1` (configuration not stated), the Potency entry is “inactive”. As to `Cc1ccc(NC(=O)c2cccc(CS(C)=O)c2)c(C)c1` (configuration not stated), the Potency result is “inactive”. Regarding `Oc1ccccc1CN1C[C@H](O)C[C@H]1c1nc(Cc2ccc(F)cc2Cl)no1`, the Potency entry is “inactive”.

In the case of `CCCCc1ccc(Nc2nnc(SCC(=O)NC(C)C)s2)cc1`, the Potency result is “inactive”. Regarding `COc1ccc(C)cc1NC(=O)C(C)N1CCN(S(=O)(=O)Cc2ccccc2)CC1` (configuration not stated), the Potency entry is “inactive”. As for `COc1ccc2cc(/C=C(/CC(=O)O)c3nc4ccccc4s3)ccc2c1`, the entry is “inactive”. Turning to `CN(c1ccccc1)c1cc(=O)c2ccnc(Nc3cccc([S+](C)(=O)[O-])c3)c2o1`, the Potency is 56.2 µM (active). As for `CCCCc1cc(C[C@H]2CNCC[C@H]2CC(=O)N(CC)CC)no1`, the entry is “inactive”; as for `Cc1ccccc1NC(=O)c1cc2cc([N+](=O)[O-])ccc2oc1=O`, “inactive”. As to `CCOC(=O)c1ccc(NC(=O)N2Cc3[nH]cnc3C[C@H]2c2nc(-c3ccc(Cl)cc3)no2)cc1`, the Potency entry is “inactive”.

For `CC(C)C(=O)N(Cc1ccc2cc[nH]c2c1)C1CC1`, the Potency entry is “inactive”. As for `Cc1csc(NC(=S)Nc2cccc(Cl)c2)n1`, the Potency is 8.91 µM (active).

For `CCOC(=O)C1=C(C)NC(=O)NC1c1ccc(C(=O)OC)cc1` (configuration not stated), the Potency result was “inactive”.
